# KDM4E inh – inhibitors of human JMJD2E histone demethylase. B2RXH2. JMJD2E catalytic domain, FDH-coupled NADH fluorescence (FDH is formaldehyde dehydrogenase). AID 2147. Potency, µM (titrated, usually from 57.1 µM), for the others: at the top dose activity change, negative = inhibition, actives largely listed as inhibitors. actives 1.6% (n = 230,000); active = well fitted inhibition curve with a large enough effect, not every such curve was filed as active; inconclusive = small, poorly fitted or top-dose-only effect, or another doubt; inactive = no such curve, though single readings can be large or run the other way;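 note: potency is the fitted concentration of half-maximal effect; 0% = wells with enzyme and -100% = buffer wells without enzyme; nearly all actives have a fitted effect of over 50% in size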
# Target sequence (B2RXH2 1-337 limits assumed): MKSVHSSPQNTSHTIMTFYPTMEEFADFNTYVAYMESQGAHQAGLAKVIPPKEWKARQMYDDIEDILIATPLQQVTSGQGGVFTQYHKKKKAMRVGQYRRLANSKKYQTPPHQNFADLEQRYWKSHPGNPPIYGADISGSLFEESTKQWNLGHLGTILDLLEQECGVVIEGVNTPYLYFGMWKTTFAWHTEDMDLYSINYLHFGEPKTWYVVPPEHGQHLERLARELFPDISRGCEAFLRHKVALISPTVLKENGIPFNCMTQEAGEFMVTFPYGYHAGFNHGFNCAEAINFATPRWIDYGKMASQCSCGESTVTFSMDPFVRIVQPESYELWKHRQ
# Tau fibril ThT – inhibitors of human tau fibril formation, thioflavin T binding; actives 2.1% (n = 270,000); AID 1460; Potency, µM (top dose mostly 57.4 µM), for inactives: at the highest dose activity, negative = inhibition, actives largely listed as inhibitors; recombinant tau K18 P301L, heparin-induced fibrillization, ThT fluorescence; note: potency is the fitted concentration of half-maximal effect; nearly all actives have a fitted effect of over 55% in size
# Target sequence (P10636 561-689 P618L limits assumed): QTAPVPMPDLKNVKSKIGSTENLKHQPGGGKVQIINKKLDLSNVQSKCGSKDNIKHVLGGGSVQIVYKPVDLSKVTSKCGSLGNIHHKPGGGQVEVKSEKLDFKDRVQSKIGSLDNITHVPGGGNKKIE
#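 Heparin-induced (20 uM) aggregation of recombinant human K18 P301L tau, 15 uM unlabeled with 0.24 uM labeled, pH 7 acetate buffer, 6 hr at 37 C with compound. Fibrils quantified by 30 uM ThT fluorescence after 1 hr ambient incubation.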
# Sfp inh – Sfp phosphopantetheinyl transferase inhibition; AID 1490; Potency, µM, for the others: largest response in the series, negative = inhibition, actives largely listed as inhibitors; Q9F4F7; actives 3.5% (n = 310,000); Biochemical Sfp PPTase activity, qHTS;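 note: the enzyme is Sfp with the accession as filed and its product quenches rhodamine fluorescence; potency is the fitted concentration of half-maximal effect; 0% = enzyme reaction without inhibitor and -100% = no enzyme wells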
#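 Sfp 15 nM + cpd, 15 min RT; start w/ rhodamine-CoA 5 uM, BHQ-2-YbbR 12.5 uM (final); 50 mM Hepes pH 7.6, 10 mM MgCl2, 0.01% NP-40, 0.01% BSA; read 525/598 nm at 0 and 30 min.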
# Tau fibril FP – tau fibrillization inhibition (FP) | P10636 | K18 P301L tau heparin fibrillization, Alexa594 FP, 6 h | Potency, µM (series often up to 57.7 µM), for the others: at the top dose activity, negative = inhibition, hits mostly inhibitors | actives 0.39% (n = 280,000) | AID 1468; note: potency is the fitted concentration of half-maximal effect; nearly all actives have a fitted effect of over 55% in size
#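 Quantitative HTS format: compounds meet 15 uM recombinant K18 P301L tau and Alexa 594-tau tracer in 100 mM sodium acetate pH 7; 20 uM heparin triggers fibrillization at 37 C over 6 hr; FP gives the signal.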
# Tau fluor cs – counter-screen for tau fibril formation inhibitors; tau K18 P301L (four-repeat tau fragment) Alexa594 fluorescence, heparin fibrillization; Potency, µM (highest dose often 57.7 µM), for inactives: top-dose activity change, negative = decrease; actives 0.93% (n = 280,000); AID 1463; note: potency is the fitted concentration of half-maximal effect; nearly all actives have a fitted effect of over 55% in size
#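 Human K18 P301L tau (15 uM unlabeled plus 0.24 uM Alexa 594-labeled, final) in 100 mM sodium acetate pH 7 was mixed with compound and 20 uM heparin and incubated 6 hr at 37 C.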
# FBPA coupling cs – counter-screen for Giardia aldolase inhibitors: coupling enzyme system. AID 2472. actives 0.67% (n = 290,000). activity change, negative = inhibition, % at 58.2 µM, hits read low. coupling enzyme system counterscreen, AmpLite Red fluorescence; in the data active = activity change below about -30%
#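 Compounds tested against the coupling enzymes alone at 57.5 uM final; readout was AmpLite Red fluorescence (525/598 nm) after 20 min at RT.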
# The depositor's hits bear a star; ? = inconclusive; nt = no result shown; [ ] = dose if it differs, or a comment. Shown are actives, neighbours in structure and some others; about 5.3% of the full set was active somewhere. Unless noted, calls come from the whole dose curve; as a rule, active = well fitted curve in the direction sought with a large enough effect; inconclusive = small, poorly fitted or top-dose-only effect, or another doubt; inactive = no such curve, though single readings can be large; an effect the other way counts as inactive or inconclusive. Unless noted, % is set by controls: 0 for no effect and ±100 for the full control effect.
SMILES,KDM4E inh,Tau fibril ThT,Sfp inh,Tau fibril FP,Tau fluor cs,FBPA coupling cs
COC(=O)c1ccc(-c2ccc(C3C4C=CCC(C)C4C(=O)N3Cc3ccccc3)c(F)c2)cc1 (centres undefined),nt,nt,?,nt,nt,-2
COc1ccc(N=C2S/C(=C\c3ccc(C)o3)C(=O)N2CC(C)C)cc1,-16%,?,28µM*,2%,-27%,-3
Oc1ccc(-c2csc(Nc3ccccn3)n2)cc1O,nt,nt,45µM*,nt,nt,0
N#C/C(=C\c1ccco1)c1nc2ccccc2s1,1%,?,5%,-9%,-27%,1
CO[C@@H]1c2cc(F)ccc2/C(=C\CCOC(=O)C/C=C/c2ccccc2)[C@H]1C,-3%,?,-22%,?,-17%,4
CCC(C(=O)Nc1cccc(C#N)c1)n1nc(-c2ccccc2)ccc1=O (centres undefined),nt,2%,nt,-4%,-22%,nt
c1ccc(Nc2ncnc3ccc(-c4cccnc4)cc23)cc1,-14%,-7%,10%,-22%,-20%,4
COc1cccc(C(=O)NCCSc2c(-c3ccc(F)cc3)[nH]c3ccccc23)c1OC,nt,-13%,nt,-8%,5µM*[quencher],nt
O=C(Nc1ccc(OCC(F)(F)C(F)F)c(C(F)(F)F)c1)c1ccccc1O,?,?,30%,25µM*,?,0
CCCC(=O)NC(c1ccccc1)c1ccc2cccnc2c1O (centres undefined),nt,nt,11%,nt,nt,-2
Cn1nc(-c2ccccn2)nc2c(=O)n(C)c(=O)nc1-2,7.1µM*,5.6µM*,50µM*,?,-20%,-76*
COc1ccc(Cl)cc1NC(=O)CSc1nnc2[nH]c(=O)cc(-c3ccccc3)n12,nt,?,nt,2%,-14%,nt
CC#CCOCC/C=C1/c2ccccc2C(OC)C1C (centres undefined),nt,-6%[11.5 µM],12%,-3%[11.6 µM],-8%[11.6 µM],1
CCc1cccc(CC)c1NC(=O)Cn1nnc2sc3c(c2c1=O)CCCC3,nt,-1%,nt,5%,1%,nt
Cc1cccn2cc(COc3ccc(-c4ccccc4)cc3)nc12,?,?,35µM*,-8%,-27%,3
CNC(=O)C1(C(F)(F)F)CC(CCCO)CCCO1 (centres undefined),nt,nt,-10%,nt,nt,1
CCOc1ccc(-c2cc(NC(=O)c3ccccc3)c(C(=O)OC)s2)cc1,nt,-5%,nt,1%,-9%,nt
Cc1cccc(NC(=O)CSc2nc3nc(C)cc(C)n3n2)c1,nt,nt,27%,nt,nt,0
CC1CCC(NC(=O)c2ccc(CS(=O)(=O)c3ccc(Cl)cc3)o2)CC1 (centres undefined),nt,4%,nt,10%,0%,nt
COC(=O)c1cn[nH]c1NC(=S)Nc1ccc(C)cc1Cl,7%,-2%,-13%,?,?,0
COc1cccc(Nc2nc3cc(Cl)c(Cl)cc3nc2-n2nc(C)cc2C)c1,nt,-8%,nt,-2%,-15%,nt
CCN1/C(=C\C(=S)Nc2ccccc2)Sc2ccccc21,-12%,7.9µM*,20µM*,?,?,-2
CCN(CC)/C(Sc1ccccc1)=C(\C(Cl)=C(Cl)Cl)[N+](=O)[O-],-6%,-12%,3%,-5%,-3%,0
CN(C)c1ccc(C(CNC(=O)c2ccccc2)c2c[nH]c3ccccc23)cc1 (centres undefined),2%,?,31%,?,14µM*[quencher],-4
CN1C(=O)N(C)C2=NNC=NC2(O)C1=O (centres undefined),?,-6%,-25%,-2%,-5%,-46*
SMILES,KDM4E inh,Tau fibril ThT,Sfp inh,Tau fibril FP,Tau fluor cs,FBPA coupling cs
CN=c1scc(-c2ccco2)n1/N=C/c1ccc(O)c(O)c1,25µM*,7.1µM*,50µM*,?,16µM*[quencher],-12
CCc1ccc(CNc2ccc(N3CCN(C(C)=O)CC3)cc2)cc1,?,?,35µM*,-4%,-20%,-12
COc1ccc(/C=C2\CCC/C(=C\C=N\N(C)C)C2=O)cc1,5%,2.5µM*,-27%,0%,-29%,2
CCOC(=O)c1cc2oc(C)cc2n1CC(=O)OC1CCCCC1,-22%,-11%,79µM*,-3%,-8%,-2
CC(=O)c1ccc(N2CCc3ccccc3C2)c([N+](=O)[O-])c1,-1%,?,28µM*,2%,-22%,5
O=C(CN1c2ccccc2Sc2ccccc21)NNC(=S)Nc1ccc(Cl)cc1,?,nt,5%,nt,nt,8
O=C(/C=C/c1ccc(Cl)c([N+](=O)[O-])c1)Nc1ccc(N2CCCC2)cc1,-13%,0.89µM*,-21%,-4%,18µM*[quencher],0
Cc1ccc(Nc2c(-c3c[nH]c4ccccc34)nc3cc(C)ccn23)cc1,nt,?,nt,3%,11µM*[quencher],nt
O=C(O)c1cc2c(cc1NC(=O)c1ccccc1OC(F)F)OCCCO2,nt,nt,22%,nt,nt,18
c1ccc(-c2nc3ccccn3c2NC2CCCC2)nc1,7%,?,10µM*,8%,-29%,1
O=C(Nc1cccc2ccccc12)c1ccc([N+](=O)[O-])cc1,nt,nt,-8%,nt,nt,-4
Nc1ccc2nc[nH]c2c1,?,?,-20%,-1%,-9%,-41*
COc1ccccc1NS(=O)(=O)c1cc(NC(=O)c2cccs2)ccc1N1CCCCC1,25µM*,?,17%,?,-11%,1
CCCCN(C)CCNC(=O)C1CCN(c2nc3ccc(CC)cc3s2)CC1,nt,-16%,nt,-2%,-15%,nt
CN1CSC2=C(C#N)C(c3cccc(OCc4ccccc4)c3)CC(=O)N2C1 (centres undefined),-3%,?,3.2µM*,?,-20%,-3
CCc1nc(N2CCN(Cc3ccc4c(c3)OCO4)CC2)c2oc3ccccc3c2n1,?,?,35µM*,-3%,-15%,1
CCc1cccc(NC(=O)c2cnc(SC)nc2-c2ccccc2)c1,nt,-10%,nt,-10%,-20%,nt
CCCN1C(=O)/C(=C/c2nc3ccccc3c(=O)[nH]2)c2cc(C)ccc21,10%,14µM*,8%,0%,20µM*[quencher],1
CCOC(=O)c1c(NC(=O)c2ccccc2Br)sc2c1CCc1ccccc1-2,?,28µM*,40µM*,?,-28%,0
COC/C=C/C1=CC2=CC(=O)C(C)(OC(=O)c3cnc4ccccc4n3)C(=O)C2=CN1Cc1ccccc1 (centres undefined),?,10µM*,-26%,?,?,-14
COc1ccc(-c2[nH]c3ccccc3c2SCCNC(=O)c2ccc(S(=O)(=O)N(C)C)cc2)cc1,nt,-10%,nt,3%,4µM*[quencher],nt
